Experimental data: the supplement of paper PMC8728848
This excerpt belongs to a sample that is enriched for the strongest signals.

Tests used:
Assay in all cases: glycan array binding signal (z-score within array); higher = stronger binding
Settings in all cases: glycan notation: IUPAC condensed, linker removed
[1] = target: Fuc(a1-2)Gal(b1-3)GalNAc(b1-3)Gal(a1-4)Gal(b1-4)Glc
Method in brief: (§1)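 Columns mapping to the same glycan were averaged after glycan names were converted to IUPAC-condensed notation. The data come from 3228 arrays in the Consortium for Functional Glycomics database, limited to those with an available protein sequence. Binding is reported as a within-array Z-score averaged across arrays of one protein sequence and across linkers.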

[2] = target: Fuc(a1-2)Gal(b1-3)GlcNAc(b1-3)Gal(b1-4)Glc
Method in brief: as §1

[3] = target: Fuc(a1-2)Gal(b1-3)GlcNAc(b1-3)GalNAc
Method in brief: as §1

[4] = target: Fuc(a1-2)Gal(b1-3)[Fuc(a1-4)]GlcNAc(b1-3)[Fuc(a1-3)[Gal(b1-4)]GlcNAc(b1-6)]Gal(b1-4)Glc
Method in brief: as §1

Fuc(a1-2)Gal(b1-4)Glc = target: Fuc(a1-2)Gal(b1-4)Glc
Method in brief: as §1

Fuc(a1-2)Gal(b1-4)Glc6S = target: Fuc(a1-2)Gal(b1-4)Glc6S
Method in brief: as §1

[5] = target: Fuc(a1-2)Gal(b1-4)GlcNAc(b1-3)Gal(b1-4)GlcNAc
Method in brief: as §1

[6] = target: Fuc(a1-2)Gal(b1-4)GlcNAc(b1-3)Gal(b1-4)GlcNAc(b1-3)Gal(b1-4)GlcNAc
Method in brief: as §1

[7] = target: Fuc(a1-2)Gal(b1-4)[Fuc(a1-3)]GlcNAc
Method in brief: as §1

[8] = target: Fuc(a1-2)Gal(b1-4)[Fuc(a1-3)]GlcNAc(b1-2)Man(a1-3)[Fuc(a1-2)Gal(b1-4)[Fuc(a1-3)]GlcNAc(b1-2)Man(a1-6)]Man(b1-4)GlcNAc(b1-4)[Fuc(a1-6)]GlcNAc
Method in brief: as §1

[9] = target: Fuc(a1-2)Gal(b1-4)[Fuc(a1-3)]GlcNAc(b1-2)[Fuc(a1-2)Gal(b1-4)[Fuc(a1-3)]GlcNAc(b1-4)]Man(a1-3)[Fuc(a1-2)Gal(b1-4)[Fuc(a1-3)]GlcNAc(b1-2)Man(a1-6)]Man(b1-4)GlcNAc(b1-4)GlcNAc
Method in brief: as §1

[10] = target: Fuc(a1-2)Gal(b1-4)[Fuc(a1-3)]GlcNAc(b1-3)Gal(b1-4)[Fuc(a1-3)]GlcNAc
Method in brief: as §1

[11] = target: Fuc(a1-2)Gal(b1-4)[Fuc(a1-3)]GlcNAc(b1-3)Gal(b1-4)[Fuc(a1-3)]GlcNAc(b1-3)Gal(b1-4)[Fuc(a1-3)]GlcNAc
Method in brief: as §1

[12] = target: Fuc(a1-2)[Gal(a1-3)]Gal(b1-3)GlcNAc
Method in brief: as §1

[13] = target: Fuc(a1-2)[Gal(a1-3)]Gal(b1-3)GlcNAc(b1-2)Man(a1-3)[Fuc(a1-2)[Gal(a1-3)]Gal(b1-3)GlcNAc(b1-2)Man(a1-6)]Man(b1-4)GlcNAc(b1-4)[Fuc(a1-6)]GlcNAc
Method in brief: as §1

[14] = target: Fuc(a1-2)[Gal(a1-3)]Gal(b1-4)GlcNAc(b1-2)Man
Method in brief: as §1

[15] = target: Fuc(a1-2)[GalNAc(a1-3)]Gal(b1-3)GalNAc(a1-3)[Fuc(a1-2)]Gal(b1-4)GlcNAc
Method in brief: as §1

[16] = target: Fuc(a1-2)[GalNAc(a1-4)]Gal(b1-4)GlcNAc
Method in brief: as §1

[17] = target: Fuc(a1-3)[Gal(b1-4)]GlcNAc
Method in brief: as §1

[18] = target: Fuc(a1-3)[Gal(b1-4)]GlcNAc(b1-3)Gal(b1-4)[Fuc(a1-3)]GlcNAc(b1-3)Gal(b1-4)[Fuc(a1-3)]GlcNAc
Method in brief: as §1

Gal(a1-3)Gal = target: Gal(a1-3)Gal
Method in brief: as §1

Gal(b1-2)Gal = target: Gal(b1-2)Gal
Method in brief: as §1

[19] = target: Gal(b1-3)GlcNAc(a1-6)Gal(b1-4)GlcNAc
Method in brief: as §1

[20] = target: Gal(b1-3)GlcNAc(b1-2)Man(a1-3)[GlcNAc(b1-4)][Gal(b1-3)GlcNAc(b1-2)Man(a1-6)]Man(b1-4)GlcNAc(b1-4)GlcNAc
Method in brief: as §1

[21] = target: Gal(b1-3)GlcNAc(b1-3)Gal(b1-4)GlcNAc
Method in brief: as §1

[22] = target: Gal(b1-3)GlcNAc(b1-3)Gal(b1-4)[Fuc(a1-3)]GlcNAc(b1-6)[Gal(b1-3)GlcNAc(b1-3)]Gal(b1-4)Glc
Method in brief: as §1

Gal(b1-3)GlcNAc6S = target: Gal(b1-3)GlcNAc6S
Method in brief: as §1

[23] = target: Gal(b1-3)[Fuc(a1-4)]GlcNAc(b1-3)Gal(b1-3)[Fuc(a1-4)]GlcNAc
Method in brief: as §1

[24] = target: Gal(b1-3)[Fuc(a1-4)]GlcNAc(b1-3)Gal(b1-4)[Fuc(a1-3)]GlcNAc
Method in brief: as §1

Gal(b1-4)GlcNAc = target: Gal(b1-4)GlcNAc
Method in brief: as §1

[25] = target: Gal(b1-4)GlcNAc(b1-2)[Gal(b1-4)GlcNAc(b1-4)]Man(a1-3)[Gal(b1-4)GlcNAc(b1-2)Man(a1-6)]Man(b1-4)GlcNAc(b1-4)GlcNAc
Method in brief: as §1

[26] = target: Gal(b1-4)GlcNAc(b1-2)[Gal(b1-4)GlcNAc(b1-6)]Man(a1-6)[GlcNAc(b1-4)][Gal(b1-4)GlcNAc(b1-2)Man(a1-3)]Man(b1-4)GlcNAc(b1-4)GlcNAc
Method in brief: as §1

[27] = target: Gal(b1-4)GlcNAc(b1-3)Gal(b1-4)GlcNAc(b1-6)[Gal(b1-3)]GalNAc
Method in brief: as §1

[28] = target: Gal(b1-4)GlcNAc(b1-3)[GlcNAc(b1-6)]Gal(b1-4)GlcNAc
Method in brief: as §1

[29] = target: Gal3S(b1-3)[Fuc(a1-4)]GlcNAc
Method in brief: as §1

Gal6S(b1-4)Glc6S = target: Gal6S(b1-4)Glc6S
Method in brief: as §1

GalNAc(b1-6)GalNAc = target: GalNAc(b1-6)GalNAc
Method in brief: as §1

Glc(a1-6)Glc(a1-6)Glc = target: Glc(a1-6)Glc(a1-6)Glc
Method in brief: as §1

[30] = target: GlcNAc(b1-2)[GlcNAc(b1-4)]Man(a1-3)[GlcNAc(b1-4)][GlcNAc(b1-2)Man(a1-6)]Man(b1-4)GlcNAc(b1-4)GlcNAc
Method in brief: as §1

[31] = target: GlcNAc(b1-3)Gal(b1-3)GalNAc
Method in brief: as §1

[32] = target: GlcNAc(b1-3)Gal(b1-4)GlcNAc(b1-3)Gal(b1-4)GlcNAc(b1-3)Gal(b1-4)GlcNAc(b1-3)Gal(b1-4)GlcNAc(b1-2)[GlcNAc(b1-3)Gal(b1-4)GlcNAc(b1-3)Gal(b1-4)GlcNAc(b1-3)Gal(b1-4)GlcNAc(b1-3)Gal(b1-4)GlcNAc(b1-6)]Man(a1-6)[GlcNAc(b1-3)Gal(b1-4)GlcNAc(b1-3)Gal(b1-4)GlcNAc(b1-3)Gal(b1-4)GlcNAc(b1-3)Gal(b1-4)GlcNAc(b1-2)Man(a1-3)]Man(b1-4)GlcNAc(b1-4)[Fuc(a1-6)]GlcNAc
Method in brief: as §1

Man(a1-6)Man = target: Man(a1-6)Man
Method in brief: as §1

[33] = target: Neu5Ac(a2-3)Gal(b1-4)GlcNAc(b1-3)Gal(b1-4)GlcNAc
Method in brief: as §1

[34] = target: Neu5Ac(a2-3)Gal(b1-4)GlcNAc(b1-3)Gal(b1-4)GlcNAc(b1-6)[Gal(b1-3)]GalNAc
Method in brief: as §1

[35] = target: Neu5Ac(a2-3)Gal(b1-4)GlcNAc(b1-6)[Gal(b1-3)]GalNAc
Method in brief: as §1

[36] = target: Neu5Ac(a2-3)[GalNAc(b1-4)]Gal(b1-4)GlcNAc(b1-3)GalNAc
Method in brief: as §1

[37] = target: Neu5Ac(a2-6)Gal(b1-4)GlcNAc(b1-2)Man(a1-3)[Neu5Ac(a2-3)Gal(b1-4)GlcNAc(b1-2)Man(a1-6)]Man(b1-4)GlcNAc(b1-4)GlcNAc
Method in brief: as §1

[38] = target: Neu5Ac(a2-6)Gal(b1-4)GlcNAc(b1-2)Man(a1-6)[Man(a1-3)]Man(b1-4)GlcNAc(b1-4)GlcNAc
Method in brief: as §1

[39] = target: Neu5Ac(a2-6)GalNAc(b1-4)GlcNAc
Method in brief: as §1

[40] = target: Neu5Ac(a2-8)Neu5Ac(a2-8)Neu5Ac(a2-3)[GalNAc(b1-4)]Gal(b1-4)Glc
Method in brief: as §1

Neu5Gc(a2-3)Gal(b1-4)Glc = target: Neu5Gc(a2-3)Gal(b1-4)Glc
Method in brief: as §1

[41] = target: Neu5Gc(a2-8)Neu5Gc(a2-3)Gal(b1-4)GlcNAc(b1-3)Gal(b1-4)GlcNAc
Method in brief: as §1

B1: LecB LY19 (Pseudomonas aeruginosa) (protein)
chain: MATQGVFTLPANTQFGVTAFANSAGTQTVNVQVNNETVATFTGQSTNNGIIGSKVLNSGGGGKVQILVSVNGRSSDLVSAQVILANELNFALVGSEDSTDNDYNDAVVVINWPLG
glycan array binding signal (z-score) [1]: 1.77
glycan array binding signal (z-score) [2]: 1.85
glycan array binding signal (z-score) [3]: 1.49
glycan array binding signal (z-score) [4]: 1.32
glycan array binding signal (z-score) (Fuc(a1-2)Gal(b1-4)Glc): 1.5
glycan array binding signal (z-score) (Fuc(a1-2)Gal(b1-4)Glc6S): 1.37
glycan array binding signal (z-score) [5]: 3.29
glycan array binding signal (z-score) [6]: 3.69
glycan array binding signal (z-score) [7]: 2.54
glycan array binding signal (z-score) [8]: 5.32
glycan array binding signal (z-score) [9]: 0.085
glycan array binding signal (z-score) [10]: 5.07
glycan array binding signal (z-score) [11]: 3.27
glycan array binding signal (z-score) [12]: -0.452
glycan array binding signal (z-score) [13]: 0.089
glycan array binding signal (z-score) [14]: 9.41
glycan array binding signal (z-score) [15]: -0.497
glycan array binding signal (z-score) [16]: 2.12
glycan array binding signal (z-score) [17]: 1.65
glycan array binding signal (z-score) [18]: 2.77
glycan array binding signal (z-score) (Gal(a1-3)Gal): -0.538
glycan array binding signal (z-score) (Gal(b1-2)Gal): -0.514
glycan array binding signal (z-score) [19]: -0.55
glycan array binding signal (z-score) [20]: -0.306
glycan array binding signal (z-score) [21]: -0.553
glycan array binding signal (z-score) [22]: 0.2
glycan array binding signal (z-score) (Gal(b1-3)GlcNAc6S): -0.533
glycan array binding signal (z-score) [23]: 3.35
glycan array binding signal (z-score) [24]: 4.05
glycan array binding signal (z-score) (Gal(b1-4)GlcNAc): -0.551
glycan array binding signal (z-score) [25]: -0.3
glycan array binding signal (z-score) [26]: -0.542
glycan array binding signal (z-score) [27]: -0.545
glycan array binding signal (z-score) [28]: 0.575
glycan array binding signal (z-score) [29]: 3.07
glycan array binding signal (z-score) (Gal6S(b1-4)Glc6S): -0.533
glycan array binding signal (z-score) (GalNAc(b1-6)GalNAc): -0.559
glycan array binding signal (z-score) (Glc(a1-6)Glc(a1-6)Glc): -0.491
glycan array binding signal (z-score) [30]: -0.556
glycan array binding signal (z-score) [31]: -0.542
glycan array binding signal (z-score) [32]: 0.196
glycan array binding signal (z-score) (Man(a1-6)Man): -0.329
glycan array binding signal (z-score) [33]: -0.547
glycan array binding signal (z-score) [34]: -0.554
glycan array binding signal (z-score) [35]: -0.147
glycan array binding signal (z-score) [36]: -0.553
glycan array binding signal (z-score) [37]: -0.539
glycan array binding signal (z-score) [38]: 0.735
glycan array binding signal (z-score) [39]: -0.55
glycan array binding signal (z-score) [40]: -0.546
glycan array binding signal (z-score) (Neu5Gc(a2-3)Gal(b1-4)Glc): -0.511
glycan array binding signal (z-score) [41]: -0.556
